What all share (experiment): DAPPL (digital affinity profiling via proximity ligation, sequencing); 10 mM Tris-HCl pH 7.5, 50 mM NaCl, 1 mM DTT, 4% glycerol, room temperature, 30 min; GST-TFs on glutathione beads, 16-mer random dsDNA library, 0.1% formaldehyde crosslink after washing; high values mean tight binding
Conditions in all cases: protein: recombinant; tags: N-terminal GST; dsDNA, one strand shown

The target in one assay is T1, ELK1 (Homo sapiens, UniProt P19419 1-428).
T1 sequence: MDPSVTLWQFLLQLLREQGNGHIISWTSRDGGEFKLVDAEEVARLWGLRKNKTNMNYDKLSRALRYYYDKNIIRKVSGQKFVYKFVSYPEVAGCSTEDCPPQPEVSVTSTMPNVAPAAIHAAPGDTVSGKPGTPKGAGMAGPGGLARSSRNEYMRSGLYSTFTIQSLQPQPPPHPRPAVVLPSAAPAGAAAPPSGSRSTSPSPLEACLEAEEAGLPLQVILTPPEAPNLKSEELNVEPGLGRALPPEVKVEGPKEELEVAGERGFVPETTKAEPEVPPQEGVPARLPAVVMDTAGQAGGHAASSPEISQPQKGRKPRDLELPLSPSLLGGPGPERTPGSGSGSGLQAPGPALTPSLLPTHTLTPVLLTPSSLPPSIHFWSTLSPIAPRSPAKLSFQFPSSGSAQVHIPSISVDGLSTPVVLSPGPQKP
In short, it runs like this: (§1)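 Sequencing on an Illumina NextSeq500 followed washing, crosslinking with 0.1% formaldehyde, proximity ligation (BsaI/T4 ligase, 1 h, 37 °C) and PCR amplification of pools that had been incubated for 30 min at room temperature with 200 nmole of a random double-stranded 16-mer DNA library in Tris/NaCl/DTT/glycerol buffer. Each pool held DNA-barcoded human transcription factors, expressed in yeast as GST fusions and captured on glutathione beads, plus a tag-only sample. Binding signal is a hexamer's read frequency for a factor divided by its frequency in the tag-only sample.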

In the next assay the target is T2, GABPA (Homo sapiens, UniProt Q06546 1-454).
T2 sequence: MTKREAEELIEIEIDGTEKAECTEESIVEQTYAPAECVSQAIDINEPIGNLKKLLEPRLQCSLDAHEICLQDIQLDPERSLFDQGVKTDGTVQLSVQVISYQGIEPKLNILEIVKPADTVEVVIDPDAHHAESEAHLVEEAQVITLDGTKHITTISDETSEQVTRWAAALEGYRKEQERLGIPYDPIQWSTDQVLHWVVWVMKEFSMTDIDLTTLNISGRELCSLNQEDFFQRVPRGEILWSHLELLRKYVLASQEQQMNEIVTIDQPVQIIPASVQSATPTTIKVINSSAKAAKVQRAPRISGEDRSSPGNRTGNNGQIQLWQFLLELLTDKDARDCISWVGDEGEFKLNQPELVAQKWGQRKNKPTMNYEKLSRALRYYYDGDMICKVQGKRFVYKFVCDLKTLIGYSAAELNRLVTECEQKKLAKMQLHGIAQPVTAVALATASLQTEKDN
A digest of the protocol:
as §1

In another assay the target is T3, EHF (Homo sapiens, UniProt Q9NZC4 1-300).
T3 sequence: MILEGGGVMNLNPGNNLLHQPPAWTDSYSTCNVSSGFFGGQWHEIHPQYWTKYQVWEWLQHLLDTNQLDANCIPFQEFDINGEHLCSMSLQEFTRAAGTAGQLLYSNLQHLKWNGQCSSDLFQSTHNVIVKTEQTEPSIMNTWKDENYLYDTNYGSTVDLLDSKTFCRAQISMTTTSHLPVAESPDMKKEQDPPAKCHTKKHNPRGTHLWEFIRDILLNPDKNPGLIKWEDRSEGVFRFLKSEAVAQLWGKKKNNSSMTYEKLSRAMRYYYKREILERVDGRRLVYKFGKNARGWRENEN
A digest of the protocol: as §1

The next assay addresses T4, ELK3 (Homo sapiens, UniProt P41970 1-407).
T4 sequence: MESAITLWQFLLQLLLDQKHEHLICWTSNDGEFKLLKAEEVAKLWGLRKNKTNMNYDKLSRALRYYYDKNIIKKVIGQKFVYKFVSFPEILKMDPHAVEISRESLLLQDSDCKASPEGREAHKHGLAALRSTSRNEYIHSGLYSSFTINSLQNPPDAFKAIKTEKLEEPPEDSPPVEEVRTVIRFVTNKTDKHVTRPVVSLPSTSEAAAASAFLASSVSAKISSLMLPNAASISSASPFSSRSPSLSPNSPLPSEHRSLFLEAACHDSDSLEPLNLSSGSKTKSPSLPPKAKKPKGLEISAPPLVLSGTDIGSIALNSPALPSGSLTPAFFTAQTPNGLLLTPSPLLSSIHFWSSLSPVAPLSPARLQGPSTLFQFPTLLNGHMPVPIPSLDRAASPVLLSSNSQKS
A digest of the protocol: as §1

For the next assay, the target named is ETV5 (Homo sapiens, UniProt P41161 1-510). A digest of the protocol:
as §1

The next assay addresses T5, SPIC (Homo sapiens, UniProt Q8N5J4 1-248).
T5 sequence: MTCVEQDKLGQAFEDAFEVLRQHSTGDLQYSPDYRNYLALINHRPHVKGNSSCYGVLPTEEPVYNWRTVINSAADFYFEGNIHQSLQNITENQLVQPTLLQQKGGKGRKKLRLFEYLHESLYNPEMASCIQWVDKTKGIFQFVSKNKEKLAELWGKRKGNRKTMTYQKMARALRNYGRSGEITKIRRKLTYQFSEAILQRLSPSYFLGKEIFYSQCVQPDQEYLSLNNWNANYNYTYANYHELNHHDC
In short, it runs like this: as §1

A further assay has as its target T6, ELK4 (Homo sapiens, UniProt P28324-2 1-405).
T6 sequence: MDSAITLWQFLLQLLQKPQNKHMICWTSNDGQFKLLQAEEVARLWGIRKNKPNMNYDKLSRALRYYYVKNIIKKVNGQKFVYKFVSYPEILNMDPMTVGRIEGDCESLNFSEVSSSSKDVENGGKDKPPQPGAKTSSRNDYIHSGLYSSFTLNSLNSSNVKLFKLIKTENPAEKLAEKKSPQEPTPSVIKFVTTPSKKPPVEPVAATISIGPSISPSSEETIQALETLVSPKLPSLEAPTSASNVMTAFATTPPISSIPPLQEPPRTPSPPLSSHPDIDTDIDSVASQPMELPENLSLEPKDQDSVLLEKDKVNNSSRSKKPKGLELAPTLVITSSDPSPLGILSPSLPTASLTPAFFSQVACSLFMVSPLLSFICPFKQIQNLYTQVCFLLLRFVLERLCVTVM
In short, it runs like this: as §1

For a further assay, the target named is T7, ELF3 (Homo sapiens, UniProt P78545 1-371).
T7 sequence: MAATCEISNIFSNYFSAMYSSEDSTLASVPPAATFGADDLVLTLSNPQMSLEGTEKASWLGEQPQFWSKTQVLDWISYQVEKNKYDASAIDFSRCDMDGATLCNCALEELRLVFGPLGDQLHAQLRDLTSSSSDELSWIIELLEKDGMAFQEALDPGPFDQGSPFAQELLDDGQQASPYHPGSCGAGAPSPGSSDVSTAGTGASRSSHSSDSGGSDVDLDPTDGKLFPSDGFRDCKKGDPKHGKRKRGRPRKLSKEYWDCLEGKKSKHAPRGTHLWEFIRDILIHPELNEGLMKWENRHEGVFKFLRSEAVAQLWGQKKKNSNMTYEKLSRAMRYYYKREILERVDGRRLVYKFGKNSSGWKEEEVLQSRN
In short, it runs like this: as §1

Another assay addresses ETV1 (Homo sapiens, UniProt P50549 1-477). In short, it runs like this:
as §1

For a further assay, the target named is T8, ERF (Homo sapiens, UniProt P50548 1-548).
T8 sequence: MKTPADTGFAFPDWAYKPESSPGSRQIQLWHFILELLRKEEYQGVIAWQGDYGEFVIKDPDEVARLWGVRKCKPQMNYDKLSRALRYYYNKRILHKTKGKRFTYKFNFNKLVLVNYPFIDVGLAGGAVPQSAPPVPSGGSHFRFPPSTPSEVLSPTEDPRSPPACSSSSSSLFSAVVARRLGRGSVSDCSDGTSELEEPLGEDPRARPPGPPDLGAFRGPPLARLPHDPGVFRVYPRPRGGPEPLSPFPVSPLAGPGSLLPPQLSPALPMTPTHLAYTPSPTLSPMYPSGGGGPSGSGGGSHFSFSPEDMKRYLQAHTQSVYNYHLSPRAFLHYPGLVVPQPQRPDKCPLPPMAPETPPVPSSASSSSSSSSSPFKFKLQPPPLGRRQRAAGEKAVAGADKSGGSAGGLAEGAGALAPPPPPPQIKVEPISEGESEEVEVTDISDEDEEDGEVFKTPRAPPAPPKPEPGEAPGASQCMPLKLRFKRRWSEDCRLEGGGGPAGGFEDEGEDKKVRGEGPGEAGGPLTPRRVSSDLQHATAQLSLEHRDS
In short, it runs like this:
as §1

A further assay deals with T9, ETS2 (Homo sapiens, UniProt P15036 1-469).
T9 sequence: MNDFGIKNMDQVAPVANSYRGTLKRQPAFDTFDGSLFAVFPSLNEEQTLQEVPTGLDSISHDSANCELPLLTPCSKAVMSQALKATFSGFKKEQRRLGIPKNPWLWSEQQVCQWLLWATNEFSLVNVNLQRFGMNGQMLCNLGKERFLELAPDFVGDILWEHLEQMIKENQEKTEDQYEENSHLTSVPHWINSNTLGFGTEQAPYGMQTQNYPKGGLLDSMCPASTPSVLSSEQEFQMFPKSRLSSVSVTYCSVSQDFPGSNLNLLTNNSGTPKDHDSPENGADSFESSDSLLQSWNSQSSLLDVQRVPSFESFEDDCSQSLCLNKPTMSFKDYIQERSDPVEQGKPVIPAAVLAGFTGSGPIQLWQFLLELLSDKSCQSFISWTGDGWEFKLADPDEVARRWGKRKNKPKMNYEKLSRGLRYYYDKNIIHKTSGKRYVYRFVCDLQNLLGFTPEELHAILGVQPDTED
In short, it runs like this:
as §1

For a further assay, the target named is T10, SPDEF (Homo sapiens, UniProt O95238 1-335).
T10 sequence: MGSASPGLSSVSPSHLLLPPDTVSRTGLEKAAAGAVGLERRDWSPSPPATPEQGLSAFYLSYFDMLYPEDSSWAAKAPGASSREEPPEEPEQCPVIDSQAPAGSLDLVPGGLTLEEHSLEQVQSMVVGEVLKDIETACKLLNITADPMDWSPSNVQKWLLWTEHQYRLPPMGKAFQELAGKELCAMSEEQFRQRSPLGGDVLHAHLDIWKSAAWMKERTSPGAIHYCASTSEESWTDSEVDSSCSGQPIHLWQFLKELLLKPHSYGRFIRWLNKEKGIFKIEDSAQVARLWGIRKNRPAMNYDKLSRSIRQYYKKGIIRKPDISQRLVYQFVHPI
A digest of the protocol: as §1

Sequence of ETV5 (P41161 whole entry): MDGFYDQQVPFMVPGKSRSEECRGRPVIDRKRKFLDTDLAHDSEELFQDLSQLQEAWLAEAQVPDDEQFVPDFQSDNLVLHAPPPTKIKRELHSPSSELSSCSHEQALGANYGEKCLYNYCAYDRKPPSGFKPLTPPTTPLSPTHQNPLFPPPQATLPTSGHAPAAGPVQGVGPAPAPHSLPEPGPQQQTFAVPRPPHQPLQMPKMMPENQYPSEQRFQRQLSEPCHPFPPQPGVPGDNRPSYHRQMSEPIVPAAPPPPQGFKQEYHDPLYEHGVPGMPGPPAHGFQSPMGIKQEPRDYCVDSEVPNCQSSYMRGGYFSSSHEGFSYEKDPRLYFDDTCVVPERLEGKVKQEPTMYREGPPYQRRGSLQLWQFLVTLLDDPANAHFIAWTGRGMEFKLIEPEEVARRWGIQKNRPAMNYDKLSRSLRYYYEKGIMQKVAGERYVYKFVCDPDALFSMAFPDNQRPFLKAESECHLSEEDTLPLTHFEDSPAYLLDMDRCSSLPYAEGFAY
Sequence of ETV1 (P50549 whole entry): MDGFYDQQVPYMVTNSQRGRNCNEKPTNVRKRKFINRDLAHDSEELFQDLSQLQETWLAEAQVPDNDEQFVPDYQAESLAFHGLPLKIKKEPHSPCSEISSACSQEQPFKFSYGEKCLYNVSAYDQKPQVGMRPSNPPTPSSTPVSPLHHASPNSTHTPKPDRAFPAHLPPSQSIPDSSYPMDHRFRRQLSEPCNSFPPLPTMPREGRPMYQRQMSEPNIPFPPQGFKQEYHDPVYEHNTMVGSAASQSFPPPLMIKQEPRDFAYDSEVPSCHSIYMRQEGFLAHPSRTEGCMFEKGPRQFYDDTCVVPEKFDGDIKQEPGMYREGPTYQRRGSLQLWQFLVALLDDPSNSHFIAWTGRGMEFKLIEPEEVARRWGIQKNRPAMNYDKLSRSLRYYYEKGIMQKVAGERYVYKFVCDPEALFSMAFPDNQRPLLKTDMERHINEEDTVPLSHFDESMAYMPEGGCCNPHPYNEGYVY

For AGCCAC, the binding signal with ELK1 was 1.04 fold enrichment (6-mer frequency, TF over GST control); with GABPA it was 1.01 fold enrichment (6-mer frequency, TF over GST control); with EHF, 1.05 fold enrichment (6-mer frequency, TF over GST control); with ELK3 it was 1.11 fold enrichment (6-mer frequency, TF over GST control); with ETV5, 1.01 fold enrichment (6-mer frequency, TF over GST control); in the assay with SPIC, 1.03 fold enrichment (6-mer frequency, TF over GST control). The binding signal with ELK4 is 1.03 fold enrichment (6-mer frequency, TF over GST control); with ELF3, 1.06 fold enrichment (6-mer frequency, TF over GST control); in the assay with ETV1, 1.04 fold enrichment (6-mer frequency, TF over GST control); with ERF it was 1.01 fold enrichment (6-mer frequency, TF over GST control); with ETS2, 1.05 fold enrichment (6-mer frequency, TF over GST control); with SPDEF, 1.05 fold enrichment (6-mer frequency, TF over GST control).

As for CATAAG, the binding signal with ETV5 is 1 fold enrichment (6-mer frequency, TF over GST control); in the assay with ERF, 1 fold enrichment (6-mer frequency, TF over GST control).

The values above are taken from article PMC7862700, “An all-to-all approach to the identification of sequence-specific readers for epigenetic DNA modifications on cytosine”.
